Experimental data: PubChem BioAssay
Unmarked numbers belong to inactive results. For some assays here: Measured potencies and affinities stand elsewhere. Calls of active or inactive are those of the source. Unless noted, no rule for the calls is given here.

How the values were obtained:
[1] = antimalarial activity against Dd2 strain (AID 2302;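 active = growth inhibition above 50% at the single 2 µM test dose, taken to imply half-maximal potency below 2 µM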;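 also: 0% = DMSO untreated growth and 100% = chloroquine plus artemisinin killed control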); conditions: P. falciparum Dd2 in RBCs, LDH growth readout, 72 h; at 2 µM; hits give high values
[2] = HepG2 cytotoxicity, primary screen, cytotoxicity control for P. falciparum antimalarial project, cell-based, ATP luminescence (AID 2303;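 active = inhibition above 50%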;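 also: 0% = DMSO wells and 100% = digitonin-killed cells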); conditions: HepG2 viability, 24-48 h, at 10 µM, hits give high values
[3] = biological target: L-lactate dehydrogenase (Plasmodium falciparum (isolate CDC / Honduras)) (UniProt Q27743); assay: PfLDH activity inhibition – cell lysate, 3D7 strain, counter-screen for P. falciparum growth inhibition project (AID 2304);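 also: 0% = vehicle and 100% = reference inhibitor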; conditions: P. falciparum 3D7 crude extract, LDH APAD/NBT absorbance; at 2 µM; hits give high values
Chain of L-lactate dehydrogenase (Plasmodium falciparum (isolate CDC / Honduras)) (Q27743 whole entry, looked up): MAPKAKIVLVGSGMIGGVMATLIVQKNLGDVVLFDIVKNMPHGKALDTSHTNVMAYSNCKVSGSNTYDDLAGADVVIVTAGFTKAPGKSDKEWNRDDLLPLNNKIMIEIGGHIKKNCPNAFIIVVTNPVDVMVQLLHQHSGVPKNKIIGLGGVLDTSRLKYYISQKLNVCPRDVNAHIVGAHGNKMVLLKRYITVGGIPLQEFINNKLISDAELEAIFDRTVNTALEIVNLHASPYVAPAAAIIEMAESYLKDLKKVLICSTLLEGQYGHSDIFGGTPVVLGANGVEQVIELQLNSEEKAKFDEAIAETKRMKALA

[4] = inhibition of 3D7 malaria parasite growth – strain 3D7 (AID 2306);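 also: 0% = DMSO wells and 100% = chloroquine plus artemisinin control wells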; conditions: P. falciparum 3D7 erythrocytic growth, LDH absorbance, 72 h; at 2 µM; hits give high values
[5] = biological target: Calcium-dependent protein kinase 1 (Plasmodium falciparum (isolate 3D7)) (UniProt P62344); assay: PfCDPK1 kinase inhibitors, biochemical, TCAMS library (AID 1159585; cut-off not given, nearly all actives have IC50 up to about 0.98 µM;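 also: inhibitors leave more ATP so luminescence rises with inhibition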); conditions: recombinant PfCDPK1, Kinase-Glo ATP depletion luminescence
Chain of Calcium-dependent protein kinase 1 (Plasmodium falciparum (isolate 3D7)) (P62344 whole entry, looked up): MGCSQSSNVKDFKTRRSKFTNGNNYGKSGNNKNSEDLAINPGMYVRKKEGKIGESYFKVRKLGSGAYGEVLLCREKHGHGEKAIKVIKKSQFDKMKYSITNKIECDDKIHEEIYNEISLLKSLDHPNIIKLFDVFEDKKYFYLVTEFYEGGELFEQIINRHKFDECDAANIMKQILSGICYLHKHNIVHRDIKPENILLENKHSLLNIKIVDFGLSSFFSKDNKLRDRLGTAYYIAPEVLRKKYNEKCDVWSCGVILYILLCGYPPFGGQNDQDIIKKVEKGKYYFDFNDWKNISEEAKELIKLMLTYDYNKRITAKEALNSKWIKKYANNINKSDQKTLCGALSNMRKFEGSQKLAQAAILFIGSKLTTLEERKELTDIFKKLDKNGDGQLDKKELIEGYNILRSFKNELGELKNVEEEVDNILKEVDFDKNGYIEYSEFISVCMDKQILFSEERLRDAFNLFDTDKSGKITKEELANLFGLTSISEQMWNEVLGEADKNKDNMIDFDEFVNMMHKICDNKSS

[6] = biological target: Plasmodium falciparum protein kinase 6 (PK6, PF3D7_1337100) (UniProt Q8IDW1); assay: PfPK6 kinase inhibitors, biochemical, TCAMS library (AID 1159586); conditions: recombinant PfPK6, Kinase-Glo ATP depletion luminescence
Chain of Plasmodium falciparum protein kinase 6 (PK6, PF3D7_1337100) (Q8IDW1 1-305): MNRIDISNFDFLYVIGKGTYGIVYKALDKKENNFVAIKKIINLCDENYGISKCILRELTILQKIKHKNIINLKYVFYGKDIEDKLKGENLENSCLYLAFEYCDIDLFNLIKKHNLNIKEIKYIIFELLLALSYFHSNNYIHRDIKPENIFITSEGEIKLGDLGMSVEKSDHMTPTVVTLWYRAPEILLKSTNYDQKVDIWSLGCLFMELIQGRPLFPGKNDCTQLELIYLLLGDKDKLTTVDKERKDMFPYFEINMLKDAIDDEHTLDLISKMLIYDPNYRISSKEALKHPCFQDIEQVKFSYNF

[7] = biological target: Protein kinase 7 (PK7), Plasmodium falciparum 3D7 (PF3D7_0213400) (UniProt Q7YTF7); assay: inhibition of Plasmodium PK7 catalytic activity – biochemical, TCAMS antimalarial set, Kinase-Glo luminescence (AID 1159587); conditions: recombinant PfPK7, Kinase-Glo ATP depletion luminescence
Chain of Protein kinase 7 (PK7), Plasmodium falciparum 3D7 (PF3D7_0213400) (Q7YTF7 1-343): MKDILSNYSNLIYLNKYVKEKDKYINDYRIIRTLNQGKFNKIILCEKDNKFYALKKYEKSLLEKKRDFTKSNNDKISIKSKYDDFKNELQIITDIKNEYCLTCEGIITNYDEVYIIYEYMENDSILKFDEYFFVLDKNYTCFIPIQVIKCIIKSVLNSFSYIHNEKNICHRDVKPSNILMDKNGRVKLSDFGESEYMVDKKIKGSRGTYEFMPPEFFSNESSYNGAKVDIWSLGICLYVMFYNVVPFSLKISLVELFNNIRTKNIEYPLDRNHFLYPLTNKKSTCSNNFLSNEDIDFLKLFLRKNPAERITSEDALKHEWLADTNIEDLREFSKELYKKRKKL

[8] = biological target: Calcium-dependent protein kinase 4 (Plasmodium falciparum (isolate 3D7)) (UniProt Q8IBS5); assay: PfCDPK4 kinase inhibitors, biochemical, TCAMS library (AID 1159588; cut-off not given, nearly all actives have IC50 up to about 0.91 µM); conditions: recombinant PfCDPK4, Kinase-Glo ATP depletion luminescence
Chain of Calcium-dependent protein kinase 4 (Plasmodium falciparum (isolate 3D7)) (Q8IBS5 whole entry, looked up): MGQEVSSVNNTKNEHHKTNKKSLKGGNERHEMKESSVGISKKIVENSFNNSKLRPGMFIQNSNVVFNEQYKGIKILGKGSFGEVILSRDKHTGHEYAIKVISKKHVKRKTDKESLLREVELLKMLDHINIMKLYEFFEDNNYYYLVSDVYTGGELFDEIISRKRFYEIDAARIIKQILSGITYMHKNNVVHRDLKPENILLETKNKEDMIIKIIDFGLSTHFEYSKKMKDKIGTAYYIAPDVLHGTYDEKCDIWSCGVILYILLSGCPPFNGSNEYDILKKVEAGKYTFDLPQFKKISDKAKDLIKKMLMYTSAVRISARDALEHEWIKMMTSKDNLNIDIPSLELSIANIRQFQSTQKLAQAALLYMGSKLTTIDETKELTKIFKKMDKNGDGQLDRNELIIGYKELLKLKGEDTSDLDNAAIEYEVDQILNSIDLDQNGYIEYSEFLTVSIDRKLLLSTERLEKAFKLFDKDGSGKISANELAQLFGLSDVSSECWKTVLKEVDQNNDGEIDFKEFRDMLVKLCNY

| Structure (SMILES) | growth inhibition [1] | inhibition [2] | inhibition [3] [%] | growth inhibition [4] | outcome [5] | outcome [6] | outcome [7] | outcome [8] |
| --- | --- | --- | --- | --- | --- | --- | --- | --- |
| CCN(CCCN1CCCCC1)c1cc(C)nc(Nc2ccc3c(c2)CCC3)n1 | 93% (active) | 32% | 5 | 100% (active) | inactive | inactive | inactive | inactive |
| Nc1cc(C(F)(F)F)ccc1Cl | -1% | 8% | -1 | 97% (active) | inactive | inactive | inactive | inactive |
| Fc1ccc2[nH]cc(CCNCc3ccc(-c4cccc(-c5nc6ccccc6[nH]5)c4)cc3)c2c1 | 99% (active) | 69% (active) | -3 | 100% (active) | inactive | inactive | inactive | inactive |
| CC(CN(C)C)C(=O)Nc1ccc(-c2ccc(-c3nc4ccccc4[nH]3)cc2)cc1 (stereo not given) | 83% (active) | 2% | -3 | 99% (active) | inactive | inactive | inactive | inactive |
| CCCCCCn1c2c(c(=N)c3c1CCC3)CCC2 | 83% (active) | 32% | -3 | 97% (active) | inactive | inactive | inactive | inactive |
| O=C(Nc1cccc(CN2CCCN(Cc3cccc(O)c3)CC2)c1)c1cc2ccccc2s1 | 75% (active) | 15% | -4 | 101% (active) | inactive | inactive | inactive | inactive |
| N#Cc1ccc(N2CCN(Cc3cccc(-c4ccc(-c5nc6ccc(C(F)(F)F)cc6[nH]5)cc4)c3)CC2)nc1 | 81% (active) | 39% | -1 | 101% (active) | inactive | inactive | inactive | inactive |
| CC(C)CC1(C(=O)OC(C)(C)C)CC(C(=O)OC(C)(C)C)C(c2cccs2)N1C(=O)c1ccc(C(C)(C)C)cc1 (stereo not given) | 100% (active) | 21% | -2 | 101% (active) | inactive | inactive | inactive | inactive |
| Cc1nnsc1C(=O)Nc1cccc(-c2cccc(-c3nc4ccc(C(F)(F)F)cc4[nH]3)c2)c1 | 100% (active) | 70% (active) | 1 | 101% (active) | inactive | inactive | inactive | inactive |
| Cn1c(Nc2nnc(C3CC3)s2)nc2cc(Nc3ccnc(Nc4cccc(CS(C)(=O)=O)c4)n3)ccc21 | 83% (active) | -6% | -1 | 97% (active) | inactive | inactive | inactive | inactive |
| CC(C)c1ccc(O)cc1Nc1ccnc2ccc(C(F)(F)F)cc12 | 90% (active) | 6% | -6 | 97% (active) | inactive | inactive | inactive | inactive |
| O=C(C=Cc1cccc(F)c1)NC1CCC(CCN2CCc3ccc(-c4cnccn4)cc3CC2)CC1 (stereo not given) | 67% (active) | 51% (active) | -1 | 100% (active) | inactive | inactive | inactive | inactive |
| O=C(Nc1ccccc1)Nc1cccc(-c2ccc(-c3nc4ccc(C(F)(F)F)cc4[nH]3)cc2)c1 | 37% | 48% | -3 | 101% (active) | inactive | inactive | inactive | inactive |
| COc1ccc(-c2ccc(NC(=O)c3cccc(Cl)c3)cc2)cc1CN1CCCN(C)CC1 | 50% (active) | 48% | 8 | 95% (active) | inactive | inactive | inactive | inactive |
| O=C(Nc1ccc(N2CCC(Nc3ccccn3)CC2)cc1)c1cnc(Cl)c(Cl)c1 | 1% | 46% | 0 | 83% (active) | inactive | inactive | inactive | inactive |
| O=C(c1ccccc1)N1CCC(CN2CCOC(c3ccccc3)(c3ccccc3)C2)CC1 | 95% (active) | 14% | 1 | 94% (active) | inactive | inactive | inactive | inactive |
| Cc1nn(C)cc1C(C)Nc1nncc(-c2ccc(C(F)(F)F)cc2)n1 (stereo not given) | 99% (active) | -3% | -5 | 100% (active) | inactive | inactive | inactive | inactive |
| CCC(c1ccccc1)c1nn2c(-c3cccs3)nnc2s1 (stereo not given) | 95% (active) | 10% | -4 | 97% (active) | inactive | inactive | inactive | inactive |
| CN(C)c1ccc(CN2CCCC(CNC(=O)c3ccc(-c4cccc(C(F)(F)F)c4)s3)C2)cc1 (stereo not given) | 37% | 32% | 0 | 89% (active) | inactive | inactive | inactive | inactive |
| Cc1ccc(NC(=O)c2cccc(CN3CCCN(CC4CCCCC4)CC3)c2)cc1F | 42% | 22% | -2 | 85% (active) | inactive | inactive | inactive | inactive |

| Structure (SMILES) | growth inhibition [1] | inhibition [2] | inhibition [3] [%] | growth inhibition [4] | outcome [5] | outcome [6] | outcome [7] | outcome [8] |
| --- | --- | --- | --- | --- | --- | --- | --- | --- |
| COc1ccc2ncc(Cl)c([C@H](O)CN3CCC(NCc4cc5c(cn4)OCCO5)CC3)c2c1 | 100% (active) | 10% | 1 | 100% (active) | inactive | inactive | inactive | inactive |
| CCCC(C)Nc1nc(C)cc(N[C@@H](Cc2ccccc2)C(=O)Nc2ccccc2)n1 (stereo not given in full) | 67% (active) | 50% (active) | -2 | 100% (active) | inactive | inactive | inactive | inactive |
| O=C(Nc1ccc(CN2CCOCC2)cc1)c1ccc(-c2cc(Cl)ccc2Cl)o1 | 13% | 5% | -1 | 101% (active) | inactive | inactive | inactive | inactive |
| O=S(=O)(Nc1cccc(CCN2CCC(N3CCCCC3)CC2)c1)c1cccc2cccnc12 | 17% | 0% | 1 | 98% (active) | inactive | inactive | inactive | inactive |
| CCc1c(CCNC/C=C/C=C/CNCCc2ccc(OC)c(OC)c2CC)ccc(OC)c1OC | 99% (active) | 75% (active) | 3 | 100% (active) | inactive | inactive | inactive | inactive |
| CCOC(=O)c1ccc(NC(=O)Nc2ccc(-c3cccc(-c4nc5ccc(F)cc5[nH]4)c3)cc2)cc1 | 100% (active) | 98% (active) | 2 | 102% (active) | inactive | inactive | inactive | inactive |
| COc1cccc(C(=O)Nc2ccc(Nc3nc(C)cc(N(C)C)n3)cc2)c1OC | 9% | -10% | -3 | 90% (active) | inactive | inactive | inactive | inactive |
| O=C(c1cccc(COc2ccc3c(c2)CCN(C2CCCC2)CC3)c1)N1CCN(c2ccncc2)CC1 | 35% | 49% | -8 | 100% (active) | inactive | inactive | inactive | inactive |
| O=C(Nc1ccc(-c2nc3ccccc3[nH]2)cc1)c1ccc(N2CCCC2)c([N+](=O)[O-])c1 | 95% (active) | 43% | -1 | 100% (active) | inactive | inactive | inactive | inactive |
| COc1cc2nc(C)nc(Nc3cccc(Br)c3)c2cc1OC | 82% (active) | 0% | -8 | 101% (active) | inactive | inactive | inactive | inactive |
| COC(=O)c1ccc2nc(-c3ccc(/C=C/C(=O)NCc4ccc(Cl)c(Cl)c4)cc3)[nH]c2c1 | 3% | 13% | -3 | 81% (active) | inactive | inactive | inactive | inactive |
| FC(F)(F)c1ccc2nc(-c3cccc(-c4ccc(CNCc5cnn(-c6ccccc6)n5)cc4)c3)[nH]c2c1 | 67% (active) | 14% | -4 | 101% (active) | inactive | inactive | inactive | inactive |
| CC(C)C(=O)ONC1=NC(C)(C)N(OCCCOc2cc(Cl)c(Cl)cc2Cl)C(NOC(=O)C(C)C)=N1 | 93% (active) | 64% (active) | -9 | 92% (active) | inactive | inactive | inactive | inactive |
| CCOC(=O)NCC(=O)Nc1cccc(-c2cccc(-c3nc4ccc(C(F)(F)F)cc4[nH]3)c2)c1 | 34% | 59% (active) | -2 | 91% (active) | inactive | inactive | inactive | inactive |
| C[C@H](NC(=O)c1c(CN2CCC(NC(=O)CC(C)(C)C)CC2)c(-c2cccs2)nc2ccccc12)C1CCCCC1 | 70% (active) | -3% | -3 | 91% (active) | inactive | inactive | inactive | inactive |
| CSc1ccc(NC(=O)Nc2cc(C)nc3ccccc23)cc1Br | 66% (active) | 7% | -6 | 101% (active) | inactive | inactive | inactive | inactive |
| CCOc1ccc2ccccc2c1C(=O)Nc1cc(C)nn1-c1nc(C)cc(=O)[nH]1 | 86% (active) | 28% | -1 | 93% (active) | inactive | inactive | inactive | inactive |
| O=C(Nc1ccsc1)Nc1cccc(-c2cccc(-c3nc4ccc(F)cc4[nH]3)c2)c1 | 41% | 46% | 2 | 100% (active) | inactive | inactive | inactive | inactive |
| O=C(NCCc1cccc(Cl)c1Cl)c1ccc(N2CCN(c3ccncc3)CC2)nc1 | 79% (active) | 38% | 2 | 101% (active) | inactive | inactive | inactive | inactive |
| Fc1ccc2nc(-c3cccc(-c4ccc(CNCc5cnn(-c6ccccc6)n5)cc4)c3)[nH]c2c1 | 22% | 18% | -3 | 98% (active) | inactive | inactive | inactive | inactive |
